In PubChem BioAssay (EPA / NIEHS) one finds outcome and AC50 data, which are given here for 11 molecules.

As a reminder, the AC50 is the midpoint of the concentration-response curve, whichever way the signal moves.

Details in all cases: mRNA level, 48 h; actives raise or lower the signal
Read-out in assay [1]: BCL2L11 (gene 10018)
Nature of the assay: LTEA_HepaRG_BCL2L11: Life Technologies and Expression Analysis (LTEA) Assay for Bcl-2 (BCL2L11) gene using HepaRG (AID 2283473). The procedure, abridged: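 Differentiated human HepaRG cells were exposed 48 h in serum-free induction medium to eight half-log concentrations up to 100 uM in 0.5% DMSO, in duplicate. BCL2L11 mRNA was quantified by TaqMan qRT-PCR, normalized to ACTB, GAPDH and POLR2A; induction or repression fitted versus DMSO.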

Read-out in assay [2]: Apolipoprotein A-V (APOA5) gene, APOA5 (gene 116519)
Description: LTEA_HepaRG_APOA5: Life Technologies and Expression Analysis (LTEA) Assay for Apolipoprotein A-V (APOA5) gene using HepaRG (AID 2283474). The procedure, abridged: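 Differentiated HepaRG cells in serum-free induction medium, exposed 48 h in duplicate to eight half-log concentrations topping at 100 uM (0.5% DMSO). APOA5 mRNA by Fluidigm TaqMan qRT-PCR, normalized to ACTB, GAPDH and POLR2A; bidirectional fit versus DMSO.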

Read-out in assay [3]: Apoptosis regulator Bcl-2 (Homo sapiens) (UniProt P10415)
Nature of the assay: LTEA_HepaRG_BCL2: Life Technologies and Expression Analysis (LTEA) Assay for Bcl-2 gene using HepaRG (AID 2283475). The essentials:
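qRT-PCR of BCL2 transcript, normalized to three housekeeping genes (ACTB, GAPDH, POLR2A), after 48 h chemical exposure of HepaRG cells; concentrations top 100 uM with half-log dilutions, 0.5% DMSO vehicle, duplicates; changes up or down fitted relative to vehicle.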

Read-out in assay [4]: Bcl-2 (BID) gene, BID (gene 637)
Description: LTEA_HepaRG_BID: Life Technologies and Expression Analysis (LTEA) Assay for Bcl-2 (BID) gene using HepaRG (AID 2283476). The procedure, abridged:
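Duplicate 48 h treatments of HepaRG cells in serum-free induction medium spanned 100 uM downward in half-log steps, 0.5% DMSO. Transcript change quantified by qRT-PCR against three housekeeping genes, fitted up or down versus DMSO.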

Read-out in assay [5]: Caspase-3 (Homo sapiens) (UniProt P42574)
Nature of the assay: LTEA_HepaRG_CASP3: Life Technologies and Expression Analysis (LTEA) Assay for cysteine-aspartic acid protease (CASP3) using HepaRG (AID 2283477). The procedure, abridged:
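Differentiated HepaRG cells, plated 48 h, were treated in duplicate in serum-free induction medium for 48 h with eight half-log concentrations up to 100 uM in 0.5% DMSO. CASP3 mRNA measured by qRT-PCR, normalized to ACTB, GAPDH, POLR2A.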

Read-out in assay [6]: Cytochrome P450 (CYP24A1), CYP24A1 (gene 1591)
Description: LTEA_HepaRG_CYP24A1: Life Technologies and Expression Analysis (LTEA) Assay for Cytochrome P450 (CYP24A1) using HepaRG (AID 2283478). The essentials: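 HepaRG cells plated 48 h, then exposed in duplicate in serum-free induction medium for 48 h to 8-point half-log series from 100 uM in 0.5% DMSO. CYP24A1 mRNA by Fluidigm qRT-PCR, normalized to ACTB, GAPDH, POLR2A; bidirectional fit versus DMSO.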

Read-out in assay [7]: Cytochrome P450 (CYP1A2), CYP1A2 (gene 1544)
Nature of the assay: LTEA_HepaRG_CYP1A2: Life Technologies and Expression Analysis (LTEA) Assay for Cytochrome P450 (CYP1A2) using HepaRG (AID 2283479). The procedure, abridged: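 Differentiated human HepaRG cells in serum-free induction medium exposed 48 hours in duplicate to 8 half-log concentrations from 100 uM, 0.5% DMSO. CYP1A2 mRNA quantified by qRT-PCR, normalized to ACTB, GAPDH and POLR2A; bidirectional fitting versus DMSO.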

Read-out in assay [8]: cysteine-aspartic acid protease (CASP8), CASP8 (gene 841)
Nature of the assay: LTEA_HepaRG_CASP8: Life Technologies and Expression Analysis (LTEA) Assay for cysteine-aspartic acid protease (CASP8) using HepaRG (AID 2283480). The essentials:
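Concentration-response in duplicate up to 100 uM (half-log steps, 0.5% DMSO) on differentiated HepaRG cultures for 48 h. Expression change of CASP8 mRNA is determined by TaqMan qRT-PCR with housekeeping-gene normalization.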

Read-out in assay [9]: Cytochrome P450 (CYP2B6), CYP2B6 (gene 1555)
Nature of the assay: LTEA_HepaRG_CYP2B6: Life Technologies and Expression Analysis (LTEA) Assay for Cytochrome P450 (CYP2B6) using HepaRG (AID 2283481). The procedure, abridged:
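Differentiated human HepaRG cells in serum-free induction medium, dosed in duplicate for 48 h over 8 half-log concentrations topping at 100 uM (0.5% DMSO). CYP2B6 mRNA measured by TaqMan qRT-PCR, normalized to ACTB, GAPDH, POLR2A; bidirectional fit versus DMSO.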

Read-out in assay [10]: Cytochrome P450 2C19 (Homo sapiens) (UniProt P33261)
Nature of the assay: LTEA_HepaRG_CYP2C19: Life Technologies and Expression Analysis (LTEA) Assay for CYP2C19 using HepaRG (AID 2283482). The essentials:
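Differentiated HepaRG cells in serum-free induction medium exposed 48 h in duplicate, 8 concentrations from 100 uM by half-log steps in 0.5% DMSO. CYP2C19 mRNA measured by TaqMan qRT-PCR, normalized to ACTB, GAPDH, POLR2A. Bidirectional fit versus DMSO.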

Values joined by “and” are separate entries in the source; they are usually repeats but may differ in a detail not shown here. Equal entries are not always repeated. Where a structure was tested more than once in an assay, its records may differ in their call. Active and inactive are the calls of the source. Rule for the calls: active = hit-call score of the fitted dose curve at least 0.9, where 1 is the maximum; inactive = score below 0.9.

Chain of Cytochrome P450 2C19 (Homo sapiens) (P33261 whole entry, looked up): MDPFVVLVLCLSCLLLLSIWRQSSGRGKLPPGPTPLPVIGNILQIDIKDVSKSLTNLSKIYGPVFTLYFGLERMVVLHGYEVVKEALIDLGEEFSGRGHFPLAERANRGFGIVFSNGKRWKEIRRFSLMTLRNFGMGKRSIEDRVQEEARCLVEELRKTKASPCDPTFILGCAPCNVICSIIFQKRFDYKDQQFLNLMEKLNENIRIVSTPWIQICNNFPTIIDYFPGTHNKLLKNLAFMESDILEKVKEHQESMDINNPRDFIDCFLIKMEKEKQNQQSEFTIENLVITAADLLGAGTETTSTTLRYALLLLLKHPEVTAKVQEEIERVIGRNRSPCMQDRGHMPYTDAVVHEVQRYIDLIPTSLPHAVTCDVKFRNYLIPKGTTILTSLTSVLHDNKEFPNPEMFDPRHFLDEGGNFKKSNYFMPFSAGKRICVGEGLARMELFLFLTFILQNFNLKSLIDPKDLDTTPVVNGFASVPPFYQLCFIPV
Chain of Caspase-3 (Homo sapiens) (P42574 whole entry, looked up): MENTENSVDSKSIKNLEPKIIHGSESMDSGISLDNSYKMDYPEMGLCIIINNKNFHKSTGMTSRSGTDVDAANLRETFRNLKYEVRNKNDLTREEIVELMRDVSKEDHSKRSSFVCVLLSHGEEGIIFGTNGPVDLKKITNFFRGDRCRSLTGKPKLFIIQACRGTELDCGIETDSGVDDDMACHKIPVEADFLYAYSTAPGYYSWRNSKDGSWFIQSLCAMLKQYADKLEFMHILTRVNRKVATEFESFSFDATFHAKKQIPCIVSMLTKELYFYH
Chain of Apoptosis regulator Bcl-2 (Homo sapiens) (P10415 whole entry, looked up): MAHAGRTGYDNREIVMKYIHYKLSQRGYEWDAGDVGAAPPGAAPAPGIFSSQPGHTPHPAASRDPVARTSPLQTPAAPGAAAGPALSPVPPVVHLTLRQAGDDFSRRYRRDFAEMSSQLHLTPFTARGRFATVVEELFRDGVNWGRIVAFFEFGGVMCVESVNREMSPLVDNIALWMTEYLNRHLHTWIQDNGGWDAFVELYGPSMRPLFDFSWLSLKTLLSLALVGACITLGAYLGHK

On to `CC(C)N(C(=O)COc1nnc(C(F)(F)F)s1)c1ccc(F)cc1`, for which the result in assay [1], in assay [3], in [4], in [5], in [6] and in [7] was inactive. Besides, the outcome in assay [8], in assay [9] and in assay [10] was inactive. In addition, the AC50 in [2] was 78.4 µM (active).

For `CCC(C)(NC(=O)c1cc(Cl)c(C)c(Cl)c1)C(=O)CCl` (stereo not drawn), the outcome in [1], in assay [2] and in assay [6] was inactive. In addition, the AC50 in assay [4] was 82.9 µM (active); in assay [5] it was 92.4 µM (active); in assay [7], 74.1 µM (active); in assay [8] it was 89.8 µM (active); in assay [9] it was 90.1 µM (active); in [10], 85.4 µM (active).

In the case of `Oc1ccc(Cl)cc1Cc1ccccc1`, the outcome in assay [1], in assay [2], in assay [4], in assay [5], in assay [6] and in [7] was inactive. In addition, the result in [8], in assay [9] and in [10] was inactive. In addition, the AC50 in assay [2] was 79.8 µM (active); in assay [10] it was 83.7 µM (active) and 50.5 µM (active).

`CNC(=O)Oc1cccc(N=CN(C)C)c1`: the call in assay [1], in [2], in [4], in assay [5], in assay [6] and in assay [7] was inactive. The call in [8], in assay [9] and in assay [10] was inactive.

On to `CCC(C)(C)C(=O)OC1=C(c2ccc(Cl)cc2Cl)C(=O)OC12CCCCC2`, for which the call in assay [1], in [4], in [5], in assay [6], in assay [8] and in [9] was inactive. The outcome in assay [10] was inactive. Besides, the AC50 in [2] and in assay [7] was 50 µM (active) in each case.

For `O=C(O)C(F)(F)C(F)(F)C(F)(F)C(F)(F)C(F)(F)C(F)(F)C(F)(F)F`, the result in [1], in assay [2], in assay [4], in [5], in [6] and in [7] was inactive. Also, the molecule was called inactive in assay [8]. The AC50 in assay [9] was 17.9 µM (active) and 3.15 µM (active); in assay [10], 9.92 µM (active) and 5.55 µM (active).

Consider `ClC1C(Cl)C(Cl)C(Cl)C(Cl)C1Cl` (stereo not drawn), for which the outcome in assay [1], in assay [2], in assay [4], in [5], in [6] and in assay [7] was inactive. For the same molecule, the molecule was classed as inactive in assay [8]. Besides, the AC50 in [9] was 758 nM (active) and 392 nM (active); in assay [10], 1.1 µM (active) and 1.12 µM (active).

`CCOC1Oc2ccc(OS(C)(=O)=O)cc2C1(C)C` (stereo not drawn): the molecule was classed as inactive in [1], in assay [4], in assay [5], in assay [6] and in assay [8]. Besides, the AC50 in assay [2] was 77 µM (active); in assay [7], 73.3 µM (active); in [9] it was 91.3 µM (active); in assay [10], 11.7 µM (active).

Regarding `CCC(C)Nc1c([N+](=O)[O-])cc(C(C)(C)C)cc1[N+](=O)[O-]` (stereo not drawn), the molecule was called inactive in [1], in assay [2], in assay [4], in [5], in assay [6] and in assay [7]. The molecule was called inactive in [8]. Besides, the AC50 in assay [9] is 3.52 µM (active); in assay [10], 12.9 µM (active).

Consider `Oc1cc(Cl)ccc1Oc1ccc(Cl)cc1Cl`, for which the AC50 in assay [1] is 51 µM (active); in assay [2] it was 51 µM (active) and 81.5 µM (active); in assay [4], 10.1 µM (active); in assay [9], 17 µM (active) and 51 µM (active); in [10] it was 83.2 µM (active). The outcome in assay [1], in assay [2], in assay [4], in assay [5], in assay [6] and in assay [7] was inactive. Also, the call in [8], in assay [9] and in assay [10] was inactive.

Regarding `CC[C@H](C)[C@H]1O[C@]2(C=C[C@@H]1C)C[C@@H]1C[C@@H](C/C=C(\C)[C@@H](O[C@H]3C[C@H](OC)[C@@H](O[C@H]4C[C@H](OC)[C@@H](O)[C@H](C)O4)[C@H](C)O3)[C@@H](C)/C=C/C=C3\CO[C@@H]4[C@H](O)C(C)=C[C@@H](C(=O)O1)[C@]34O)O2` (tested in a mixture with another compound), the AC50 in assay [1] is 10.7 µM (active); in assay [2], 13.6 µM (active); in [3], 9.08 µM (active); in assay [7] it was 10.9 µM (active); in assay [9], 11 µM (active); in assay [10] it was 11.6 µM (active). Further, the call in [4], in assay [5], in [6] and in assay [8] was inactive.
